Several values for one entry are separate records, joined by “and”; a condition that tells them apart may be missing. Identical values can stand only once. A number with no mark means an inactive call. Inconclusive results are not listed. Entries that show only a call come without a potency. Activity calls are given as the source filed them. Unless noted, calls come from the whole dose curve; as a rule, active = well fitted curve in either direction with a large enough effect (not every such curve was filed as active); inconclusive = small, poorly fitted or top-dose-only effect, or another doubt; inactive = flat fitted curve, though single readings scatter.
How the values were obtained:
[1] = AP1 Signaling Pathway (AID 357);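 note: ME-180 reporter cells stimulated with EGF at its EC50 level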
In short: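 AP-1-bla ME-180 cells, Opti-MEM + 0.5% dialyzed FBS, plated overnight 37 °C. Cpd titration + EC50 EGF, 5 h 37 °C. CCF4 2.5 h RT; ex 405, em 460/530 ratio → %activity, AC50.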

[2] = NFAT Signaling Pathway (AID 444); settings: Jurkat NFAT-bla M1, carbachol, beta-lactamase ratio, 5 h;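 note: carbachol stimulus at about its EC50 of 1 µM final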
In short: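 Read-out: CCF4 FRET ratio (460 nm/530 nm) after 1 h RT dye loading, used for %activity and AC50 from titration series. Cells: Jurkat NFAT-β-lactamase/M1 line, treated with compound plus 1 uM carbachol for 5 h, 37 °C.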

[3] = biological target: Glucocorticoid receptor (Homo sapiens) (UniProt P04150); test: GR-GFP Redistribution (AID 450;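 active = compounds whose dose series gives a full or clear partial fitted curve of increased nuclear translocation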; note: potency is the fitted concentration of half-maximal effect); settings: U2OS GR-GFP nuclear translocation, laser cytometry, 2 h
[4] = biological target: Glucocorticoid receptor (Homo sapiens) (UniProt P04150); test: GR-EFC Redistribution (AID 451; calls by dose curve; note: potency is the fitted concentration of half-maximal effect); settings: CHO-K1 GR-EFC translocation, beta-gal luminescence, 2 h
In short: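 Translocation of GR-ED fusion to nuclear EA restores b-gal, read by luminescence after 1 h room-temperature detection. Engineered CHO-K1 biosensor cells, 1,000/well, exposed 2 h at 37 C to titrations up to 46 uM final.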

[5] = biological target: Mitogen-activated protein kinase 10 (Mus musculus) (UniProt Q61831); test: JNK3 AlphaScreen Assay (AID 530);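 note: kinase came from lysate of stimulated human HepG2 cells; signal reports phosphorylation of biotinylated GST-cJun 1-79 at Ser73 with 10 µM ATP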
In short: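 Kinase buffer: 20 mM Tris-HCl pH 7.6, 10 mM MgCl2, 1 mM DTT, 0.1 mM Na3VO4, 0.01% Tween-20; ATP 10 uM. Substrate biotin-GST-cJun(1-79), enzyme from activated HepG2 lysates. Detection by Ser73 phospho-antibody AlphaScreen.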

[6] = Stat Signaling Pathway (AID 446);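 note: ME-180 cervical cancer cells given 40 pM IL-6 alongside compound; SIE-controlled beta-lactamase reporter measured as 460/530 nm FRET emission ratio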
In short: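 FRET read-out (405 nm excitation, 460/530 nm emission) of a beta-lactamase reporter under a STAT-inducible element in ME-180 cervical carcinoma cells. Cells with compound receive 40 pM IL-6 for 5 h. Values are normalised to AC90 stimulation and AC90 JAK-inhibitor controls.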

[7] = biological target: Cytochrome P450 1A2 (Homo sapiens) (UniProt P05177); test: p450-cyp1a2 (AID 410; calls by dose curve; note: potency is the fitted concentration of half-maximal effect)
In short: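 Read-out is luminescence from luciferin produced by CYP1A2 demethylation of Luciferin-ME (100uM, at Km). Detection reagent stopped the 60 min NADPH-dependent reaction; signals were normalized to 57 uM furafylline.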

[8] = Cell Viability - HepG2 (AID 433; calls by dose curve;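 note: potency is the fitted concentration of half-maximal effect; cells exposed to compound for 40 hours; potency for ATP loss meaning cytotoxicity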); settings: qHTS
In short: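 Cytotoxicity read as ATP loss (CellTiter-Glo luminescence) after 40 hr compound exposure of HepG2, 1500 cells/well, 37 °C. AC50 by Hill equation; 0% set by DMSO, 100% inhibition by 100 uM tamoxifen.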

[9] = Cell Viability - N2a (AID 540; active = well fitted curve in the direction sought with a large enough effect; an effect the other way counts as inactive or inconclusive; note: nearly all actives have a fitted effect of over 45% in size); settings: N2a mouse neuroblastoma cell viability; activity change, negative = cytotoxicity: at 92.2 µM (top of the series)
In short: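 In this qHTS cytotoxicity screen, ATP-dependent luciferase luminescence reports viable N2a cells after a 40 hr compound exposure in complete culture medium. Potencies are AC50 values from standard Hill equation fits.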

[10] = Cell Viability - NIH 3T3 (AID 541; active = well fitted curve in the direction sought with a large enough effect; an effect the other way counts as inactive or inconclusive;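 note: cells exposed to compound for 40 hours; nearly all actives have a fitted effect of over 25% in size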); settings: NIH 3T3 cell viability, qHTS; activity change, negative = cytotoxicity: at 92.2 µM (top of the series)
In short: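 In this cytotoxicity screen, acute toxicity is scored as an ATP drop measured by CellTiter-Glo in NIH 3T3 fibroblasts following a 40 hr, 37 °C incubation with compound.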

[11] = Cell Viability - HUV-EC-C (AID 542; active = well fitted curve in the direction sought with a large enough effect; an effect the other way counts as inactive or inconclusive;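 note: cells exposed to compound for 40 hours; nearly all actives have a fitted effect of over 35% in size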)
In short: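 Concentration-dependent ATP loss in HUV-EC-C cells is the measure. Exposure lasts 40 hr at 37 °C; luminescence follows CellTiter-Glo addition, and Hill fits give AC50.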

[12] = Cell Viability - Renal Proximal Tubule (AID 545; active = well fitted curve in the direction sought with a large enough effect; an effect the other way counts as inactive or inconclusive;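 note: cells exposed to compound for 40 hours; nearly all actives have a fitted effect of over 40% in size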)
In short: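 Viability taken as intracellular ATP (CellTiter-Glo luminescence) after 40 hr, 37 °C compound treatment of primary proximal tubule cells from rat kidney, 1000 cells/well; Hill-equation fits of qHTS concentration-response data gave AC50.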

[13] = Cell Viability - BJ (AID 421; calls by dose curve;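 note: potency is the fitted concentration of half-maximal effect; cells exposed to compound for 40 hours at 37 °C before readout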); settings: BJ fibroblast viability, qHTS
In short: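 Cytotoxicity as drop in intracellular ATP (CellTiter-Glo, 20 min RT) after 40 hr compound exposure of BJ fibroblasts at 37 °C. Titrations scaled between DMSO and 100 uM tamoxifen, Hill-fitted for AC50.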

[14] = Cell Viability - Jurkat (AID 426;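 active = dose-dependent loss of cell ATP signal giving a full or clear fitted curve, ranked by lower potency value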;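 note: potency is the fitted concentration of half-maximal effect; cells exposed to compound for 40 hours at 37 °C before ATP read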); settings: qHTS
In short: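 Cytotoxicity was scored as loss of cellular ATP, measured by luciferase-based luminescence, in Jurkat clone E6-1 cells after 40 h compound treatment; tamoxifen and doxorubicin served as positive controls.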

[15] = Cell Viability - Hek293 (AID 427;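 active = compounds whose dose-response curve shows a full or clear partial loss of cell viability, called from curve shape rather than a numeric limit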;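 note: potency is the fitted concentration of half-maximal effect; cells exposed to compound for 40 hours at 37 °C before reading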); settings: qHTS
In short: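 Luminescent ATP content (CellTiter-Glo, 20 min at room temperature) was measured after a 40 hr, 37 °C compound exposure of HEK293 cells. AC50 values came from Hill-equation fits of qHTS concentration-response data normalized to DMSO and 100 uM tamoxifen.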

[16] = Cell Viability - MRC5 (AID 434; calls by dose curve;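 note: potency is the fitted concentration of half-maximal effect; cells exposed to compound for 40 hours at 37 °C; potency reflects cytotoxicity seen as loss of intracellular ATP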); settings: MRC5 lung fibroblast viability, qHTS
In short: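 AC50 values come from Hill-equation fits of intracellular ATP loss, measured by CellTiter-Glo luminescence. Normal lung fibroblasts (MRC5) had 40 hr compound treatment at 37 C, normalized between DMSO and 100 uM tamoxifen.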

[17] = Cell Viability - SK-N-SH (AID 435; calls by dose curve; note: potency is the fitted concentration of half-maximal effect); settings: SK-N-SH neuroblastoma cell viability qHTS
In short: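 qHTS cytotoxicity: CellTiter-Glo ATP luminescence after 40 h compound exposure of human neuroblastoma SK-N-SH cells at 37 °C. AC50 derived by Hill-equation fitting, with DMSO as basal and 100 uM tamoxifen as full inhibition.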

[18] = Cell Viability - H-4-II-E (AID 543; active = well fitted curve in the direction sought with a large enough effect; an effect the other way counts as inactive or inconclusive;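 note: cells exposed to compound for 40 hours; nearly all actives have a fitted effect of over 35% in size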)
In short: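 AC50 from Hill-modelled qHTS concentration-response curves. H-4-II-E rat hepatoma cells in complete medium, 40 hr exposure at 37 °C, viability by CellTiter-Glo ATP luminescence.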

[19] = Cell Viability - SH-SY5Y (AID 544; active = well fitted curve in the direction sought with a large enough effect; an effect the other way counts as inactive or inconclusive;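 note: cells exposed to compound for 40 hours; nearly all actives have a fitted effect of over 55% in size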); settings: SH-SY5Y neuroblastoma cell viability; viability change, negative = cytotoxic: at 92.2 µM (top of the series)
In short: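 Quantitative HTS in SH-SY5Y neuroblastoma cells, 40 hr treatment at 37 °C, ATP content by luciferase luminescence; AC50 from Hill fits.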

Glucocorticoid receptor (Homo sapiens), sequence (P04150 whole entry, looked up, the tested form may be a part): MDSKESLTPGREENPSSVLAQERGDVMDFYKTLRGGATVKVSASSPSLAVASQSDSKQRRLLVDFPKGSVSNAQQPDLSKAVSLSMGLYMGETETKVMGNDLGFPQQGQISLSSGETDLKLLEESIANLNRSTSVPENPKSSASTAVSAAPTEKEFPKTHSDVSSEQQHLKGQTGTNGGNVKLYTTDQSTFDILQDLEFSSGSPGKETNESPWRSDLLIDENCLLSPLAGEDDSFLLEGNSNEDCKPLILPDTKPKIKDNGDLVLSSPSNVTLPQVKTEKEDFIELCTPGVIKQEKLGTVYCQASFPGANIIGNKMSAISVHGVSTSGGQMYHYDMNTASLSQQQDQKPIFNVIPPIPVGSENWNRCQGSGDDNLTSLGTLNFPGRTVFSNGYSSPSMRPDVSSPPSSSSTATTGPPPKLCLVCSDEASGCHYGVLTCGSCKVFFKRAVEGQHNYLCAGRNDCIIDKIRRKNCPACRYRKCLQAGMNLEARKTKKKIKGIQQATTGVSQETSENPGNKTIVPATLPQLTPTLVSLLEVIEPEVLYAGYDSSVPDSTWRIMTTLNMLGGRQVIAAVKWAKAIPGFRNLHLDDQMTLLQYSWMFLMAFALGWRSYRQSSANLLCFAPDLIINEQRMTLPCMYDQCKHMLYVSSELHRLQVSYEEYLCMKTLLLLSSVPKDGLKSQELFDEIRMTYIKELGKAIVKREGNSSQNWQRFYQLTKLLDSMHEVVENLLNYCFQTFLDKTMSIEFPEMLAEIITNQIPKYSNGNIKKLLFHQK
Cytochrome P450 1A2 (Homo sapiens), sequence (P05177 whole entry, looked up): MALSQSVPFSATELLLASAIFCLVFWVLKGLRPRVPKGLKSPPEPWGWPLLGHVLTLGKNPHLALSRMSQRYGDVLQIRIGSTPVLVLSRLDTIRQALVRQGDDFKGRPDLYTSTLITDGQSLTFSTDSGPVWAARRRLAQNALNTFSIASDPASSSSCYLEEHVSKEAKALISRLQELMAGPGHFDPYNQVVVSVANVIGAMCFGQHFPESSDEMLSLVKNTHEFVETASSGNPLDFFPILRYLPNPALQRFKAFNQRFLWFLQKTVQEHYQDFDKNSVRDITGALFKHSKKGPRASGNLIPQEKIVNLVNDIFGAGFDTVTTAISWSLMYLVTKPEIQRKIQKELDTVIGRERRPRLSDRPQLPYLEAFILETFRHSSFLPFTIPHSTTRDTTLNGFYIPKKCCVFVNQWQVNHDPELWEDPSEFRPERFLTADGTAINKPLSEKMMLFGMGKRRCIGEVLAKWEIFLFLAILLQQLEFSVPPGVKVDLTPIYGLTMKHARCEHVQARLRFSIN

SMILES: Cc1ccc(C(=O)Nc2ccc(S(=O)(=O)O)c3cc(S(=O)(=O)O)cc(S(=O)(=O)O)c23)cc1NC(=O)c1cccc(NC(=O)Nc2cccc(C(=O)Nc3cc(C(=O)Nc4ccc(S(=O)(=O)O)c5cc(S(=O)(=O)O)cc(S(=O)(=O)O)c45)ccc3C)c2)c1
- outcome [1]: inactive
- activity change, negative = inhibition ([2]; at 38 µM (top of the series)): -19.8%
- Potency [3]: > 46 µM
- Potency [4]: > 46 µM
- outcome [5]: inactive

SMILES: Cn1cnc2c1c(=O)[nH]c(=O)n2C
- outcome [1]: inactive
- activity change, negative = inhibition ([2]; at 17.2 µM (top of the series)): -1.3% and 20%
- activity change, negative = inhibition ([2]; at 38 µM (top of the series)): 4.74%
- outcome [6]: inactive
- Potency [3]: > 46 µM and > 20.6 µM
- Potency [4]: > 46 µM and > 20.6 µM
- outcome [5]: inactive

SMILES: OCCN(CCO)c1nc(N2CCCCC2)c2nc(N(CCO)CCO)nc(N3CCCCC3)c2n1
- activity change, negative = inhibition ([2]; at 17.2 µM (top of the series)): 7.02% and -24.7%
- activity change, negative = inhibition ([2]; at 38 µM (top of the series)): -0.6%
- outcome [6]: inactive
- outcome [5]: inactive

SMILES: CNCCCC12CCC(c3ccccc31)c1ccccc12
- outcome [1]: inactive
- outcome [6]: inactive
- Potency [3]: > 46 µM and > 20.6 µM
- Potency [4]: > 46 µM and > 20.6 µM
- outcome [5]: inactive

SMILES: COc1cc2nc(N3CCN(C(=O)c4ccco4)CC3)nc(N)c2cc1OC
- Potency [7]: inactive
- outcome [6]: inactive
- outcome [5]: inactive

SMILES: Clc1ccc(C(c2ccccc2Cl)C(Cl)Cl)cc1 (stereo unspecified)
- Potency [8]: > 92 µM
- activity change, negative = cytotoxicity [9]: -100% (active)
- Potency [10]: inactive
- outcome [11]: inactive
- Potency [12]: inactive

SMILES: CCOC(=O)C(C)(C)Oc1ccc(Cl)cc1
- outcome [1]: inactive
- activity change, negative = inhibition ([2]; at 38 µM (top of the series)): -4.66%
- outcome [6]: inactive
- Potency [3]: > 46 µM
- Potency [4]: > 46 µM
- outcome [5]: inactive

SMILES: CN1CCN2c3ccccc3Cc3ccccc3C2C1 (stereo unspecified)
- outcome [1]: inactive
- outcome [6]: inactive
- Potency [3]: > 20.6 µM

SMILES: Nc1ccn([C@H]2CC[C@@H](CO)O2)c(=O)n1
- Potency [13]: > 92 µM
- Potency [14]: > 92 µM
- Potency [15]: > 92 µM
- Potency [8]: > 92 µM
- Potency [16]: > 92 µM
- Potency [17]: > 92 µM
- outcome [5]: inactive
- activity change, negative = cytotoxicity [9]: -5.12%
- Potency [10]: inactive
- outcome [11]: inactive
- Potency [18]: inactive
- Potency [19]: inactive
- Potency [12]: inactive

SMILES: O=C(CCCN1CCC(O)(c2ccc(Cl)cc2)CC1)c1ccc(F)cc1
- outcome [1]: inactive
- activity change, negative = inhibition ([2]; at 38 µM (top of the series)): -17.8%
- outcome [6]: inactive
- outcome [5]: inactive

SMILES: CC(C)NCC(O)COc1ccc(CCOCC2CC2)cc1 (stereo unspecified)
- outcome [1]: inactive
- outcome [6]: inactive
- Potency [3]: > 20.6 µM

SMILES: CN(C)CCCN1c2ccccc2CCc2ccc(Cl)cc21
- Potency [7]: 20 µM (active) and 5.01 µM (active) and 15.8 µM (active)
- activity change, negative = inhibition ([2]; at 17.2 µM (top of the series)): -83% (active)
- outcome [6]: inactive
- Potency [3]: > 46 µM and > 20.6 µM
- Potency [4]: > 46 µM and > 20.6 µM
- outcome [5]: inactive

SMILES: NC(CO)C(=O)NNCc1ccc(O)c(O)c1O (stereo unspecified)
- outcome [1]: inactive
- activity change, negative = inhibition ([2]; at 17.2 µM (top of the series)): 13.6%
- outcome [6]: inactive

SMILES: Cc1cnc(C(=O)NCCc2ccc(S(=O)(=O)NC(=O)NC3CCCCC3)cc2)cn1
- outcome [1]: inactive
- activity change, negative = inhibition ([2]; at 17.2 µM (top of the series)): -11% and -0.964%
- activity change, negative = inhibition ([2]; at 38 µM (top of the series)): -4.17%
- outcome [6]: inactive
- outcome [5]: inactive

SMILES: O=C1c2c(O)ccc(O)c2C(=O)c2c(NCCNCCO)ccc(NCCNCCO)c21
- outcome [6]: inactive
- Potency [3]: > 46 µM and > 20.6 µM
- Potency [4]: > 46 µM and > 20.6 µM
- outcome [5]: inactive

SMILES: CCCNCC(O)COc1ccccc1C(=O)CCc1ccccc1 (stereo unspecified)
- outcome [1]: inactive
- outcome [6]: inactive

SMILES: CN(C)C(=N)N=C(N)N
- outcome [1]: inactive
- activity change, negative = inhibition ([2]; at 17.2 µM (top of the series)): -11.6%
- outcome [6]: inactive
- Potency [3]: > 20.6 µM
- Potency [4]: > 20.6 µM
- outcome [5]: inactive

SMILES: COc1cc2nc(N3CCN(C(=O)C4COc5ccccc5O4)CC3)nc(N)c2cc1OC (stereo unspecified)
- outcome [1]: inactive
- outcome [6]: inactive

— PubChem BioAssay (NCATS)
